From PubChem BioAssay
KDM5B inhibitor: KDM5B demethylase inhibition; KDM5B demethylase, FDH-coupled NADH fluorescence (FDH is formaldehyde dehydrogenase); 220,000 compounds, 2.6% hits; AID 1347165; Q9UGL1; Potency, µM (series often up to 57.7 µM), usual class: inhibitors; also: nearly all actives have a fitted effect of over 70% in size
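Compound dilutions met 200 nM (final) KDM5BΔAP for 10 min at room temperature before substrate addition. The substrate mix held 12.5 µM H3K4me3 with cofactors 25 µM α-ketoglutarate and 50 µM Fe²⁺. NADH signal gain over 30 min defined activity.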
SNCA expr inh: inhibitors of alpha-synuclein (SNCA) gene expression; HEK-293 SNCA-luciferase knock-in, luminescence, 24 h; Potency, µM (series often up to 57.2 µM), actives largely listed as inhibitors; 140,000 compounds, 0.17% hits; AID 1671194; also: nearly all actives have a fitted effect of over 45% in size
SNCA viab count: cell viability loss counter-screen; HEK-293-SNCA-luc viability, GF-AFC fluorescence, 24 h; Potency, µM (top dose mostly 57.1 µM), most hits filed as cytotoxic; 150,000 compounds, 0.12% hits; also: nearly all actives have a fitted effect of over 30% in size
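HEK-293-SNCA-luc cells (1500/well) plated 24 h, then exposed 24 h to a dilution series; GF-AFC added 30 min at 37C, fluorescence 405/540 nm; normalised to medium-only and DMSO wells, Hill fit.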
IP6K1 inh: IP6K1 kinase inhibition; Q92551; IP6K1 kinase, ADP-Glo luminescence, 2 h; stronger effect = lower value; activity change, % (series mostly up to about 58 µM); 140,000 compounds, 0.81% hits; AID 1645851; in the data active = activity change below about -25%
Target sequence (Q92551 whole entry, looked up): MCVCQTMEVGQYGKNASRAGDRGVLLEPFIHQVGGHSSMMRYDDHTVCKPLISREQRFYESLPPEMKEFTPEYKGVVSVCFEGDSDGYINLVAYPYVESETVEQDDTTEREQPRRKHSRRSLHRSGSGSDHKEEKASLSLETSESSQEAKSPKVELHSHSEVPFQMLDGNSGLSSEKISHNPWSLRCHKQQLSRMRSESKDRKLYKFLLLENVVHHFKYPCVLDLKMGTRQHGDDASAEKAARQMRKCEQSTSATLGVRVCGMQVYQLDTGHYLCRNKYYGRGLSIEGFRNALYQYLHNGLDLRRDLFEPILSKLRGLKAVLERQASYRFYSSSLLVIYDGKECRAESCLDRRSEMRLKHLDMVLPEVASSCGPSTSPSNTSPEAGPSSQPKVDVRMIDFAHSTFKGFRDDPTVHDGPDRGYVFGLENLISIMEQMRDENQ
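ADP-Glo luminescence measures ADP made by human IP6K1 during a 2 h RT reaction with ATP/IP6 (mix at 1.3 mM/130 uM); top library doses 57.5 and 19.1 uM final.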
Hits are given with their value; ! = a repeat was not active. Compounds with a hit are over-represented: about 2.8% of the library has one in this group of screens. Unless noted, calls follow the shape of the dose curve; as a rule, active = well fitted curve in the direction sought with a large enough effect; inconclusive = small, poorly fitted or top-dose-only effect, or another doubt; inactive = no such curve, though single readings can be large; an effect the other way counts as inactive or inconclusive.

How did Cc1ccc(CN2CCN(c3nc4c([nH]3)c(=O)n(C)c(=O)n4C)CC2)cc1 do in these assays?
KDM5B inhibitor: inactive

Results for CCc1noc(-c2cccn3c(CNC(=O)c4ccc5ccccc5n4)nnc23)n1 ?
KDM5B inhibitor: 20µM; SNCA expr inh: inconclusive; SNCA viab count: inactive; IP6K1 inh: inactive

How did CCOC(=O)c1ccc(NC(=O)CSc2ncc(S(=O)(=O)c3ccc(C)c(Cl)c3)c(=O)[nH]2)cc1 do in these assays?
KDM5B inhibitor: inactive; SNCA expr inh: inactive; SNCA viab count: inactive; IP6K1 inh: -49

How did COc1ccc(C(=O)N2CCCN(c3cc(-c4ccc(OC)cc4)[nH]n3)CC2)cc1 do in these assays?
KDM5B inhibitor: inactive; SNCA expr inh: inactive; SNCA viab count: inactive; IP6K1 inh: inactive

How did CN(C)C(=O)c1ccc2cc[nH]c2n1 do in these assays?
KDM5B inhibitor: 126µM; SNCA expr inh: inconclusive; SNCA viab count: inconclusive; IP6K1 inh: inactive

What do the screens show for `CC(C)(C)OC(=O)N1CC(Nc2ccc(O)cc2)C1`?
KDM5B inhibitor: 8.9µM!; SNCA expr inh: inconclusive; SNCA viab count: inconclusive; IP6K1 inh: inactive

How did Cn1cnc(CN2CCNc3cc(Nc4ccccc4)ncc3C2)c1 do in these assays?
KDM5B inhibitor: inactive; SNCA expr inh: inactive; SNCA viab count: inactive; IP6K1 inh: inactive

How did CC(Sc1n[nH]c(-c2cccs2)n1)C(=O)Nc1ccc(F)cc1 (configuration not stated) do in these assays?
KDM5B inhibitor: inactive

What do the screens show for `CCOC(=O)c1c(NC(=O)CCCN2CCCCC2)sc2c1CC(C)(C)OC2`?
KDM5B inhibitor: inactive

Results for CN(C)C[C@@H]1CN(C2CCOCC2)C[C@H]1NC(=O)Cc1ccsc1 ?
KDM5B inhibitor: inconclusive; SNCA expr inh: inconclusive; SNCA viab count: inactive; IP6K1 inh: inactive

Results for O=C(Cc1cccc(F)c1)NCc1nnc2cc(-c3nc(C4CC4)no3)ccn12 ?
KDM5B inhibitor: 28µM; SNCA expr inh: inactive; SNCA viab count: inactive; IP6K1 inh: inactive

How did CC(CCc1ccccc1)NC(=O)C(=O)NCc1n[nH]c(=O)c2ccccc12 (configuration not stated) do in these assays?
KDM5B inhibitor: inactive

Results for CCN(CC)CCNC(=O)c1ccc2c(c1)N(S(C)(=O)=O)CC2 ?
KDM5B inhibitor: 28.2µM; SNCA expr inh: inactive; SNCA viab count: inactive; IP6K1 inh: inactive

How did COc1ccc(-c2cc(C(=O)NC3CC3)c3c(C4CCCN4)noc3n2)cc1 (configuration not stated) do in these assays?
KDM5B inhibitor: 79.4µM; SNCA expr inh: inactive; SNCA viab count: inactive; IP6K1 inh: inactive

Results for COc1ccc(-c2ccnc3nc(C(C)C)nn23)cc1 ?
KDM5B inhibitor: 25µM; SNCA expr inh: inactive; SNCA viab count: inactive; IP6K1 inh: inactive

What do the screens show for `Cc1c(C(=O)NC[C@H]2C[C@@H]3C=C[C@H]2C3)sc2ncnc(NCCc3ccccn3)c12`?
KDM5B inhibitor: inconclusive; SNCA expr inh: inactive; SNCA viab count: inactive; IP6K1 inh: inactive

What do the screens show for `COc1ccc(-c2cc(N3CCCC(NC(=O)c4cccc5[nH]ccc45)C3)n[nH]2)cc1` (configuration not stated)?
KDM5B inhibitor: 25µM; SNCA expr inh: inactive; SNCA viab count: inconclusive; IP6K1 inh: inactive

What do the screens show for `CCCOc1ccc(C(C)NC(=O)c2ccc(C)nc2)cc1OC` (configuration not stated)?
KDM5B inhibitor: inactive

Results for COc1ccc(-c2nc(-c3nnn4c3COC(c3ccc(C)cc3)C4)no2)cc1OC (configuration not stated) ?
KDM5B inhibitor: 14µM; SNCA expr inh: inactive; SNCA viab count: inactive; IP6K1 inh: inactive

What do the screens show for `O=C(Nc1cccn2cnnc12)c1ccc(S(=O)(=O)NCCO)cc1`?
KDM5B inhibitor: 28µM; SNCA expr inh: inactive; SNCA viab count: inactive; IP6K1 inh: inactive

Results for COCCNC(=O)c1ccc2c(c1)N(C)C(CC(=O)N1CCC(O)CC1)CO2 (configuration not stated) ?
KDM5B inhibitor: 28µM; SNCA expr inh: inactive; SNCA viab count: inactive; IP6K1 inh: inactive

Results for COc1ccccc1-c1[nH]nc2ncc(C(=O)NCc3ccccc3)nc12 ?
KDM5B inhibitor: 32µM; SNCA expr inh: inactive; SNCA viab count: inactive; IP6K1 inh: inactive

Results for CC(C)NC(=O)c1cc(-c2ccc(Cl)cc2Cl)nc2c1cnn2C ?
KDM5B inhibitor: 89µM; SNCA expr inh: inactive; SNCA viab count: inactive; IP6K1 inh: inactive

What do the screens show for `COc1cccc(-c2cc3c(ccn3C(C)C)c(C(=O)NCc3c(C)cc(C)[nH]c3=O)n2)c1`?
KDM5B inhibitor: inactive; SNCA expr inh: inactive; SNCA viab count: inactive; IP6K1 inh: inactive

Results for O=C(c1ccc(Cl)cc1)N1CCC(N2CCCC2)CC1 ?
KDM5B inhibitor: inactive; SNCA expr inh: inactive; SNCA viab count: inactive; IP6K1 inh: inactive

How did COc1ccc(-c2ccnc3nc(C(C)C)nn23)cc1OC do in these assays?
KDM5B inhibitor: 28µM; SNCA expr inh: inactive; SNCA viab count: inactive; IP6K1 inh: inactive

What do the screens show for `O=C(c1cc(Cl)ccc1F)N1CCC(OC2CCN(Cc3ccccc3)CC2)CC1`?
KDM5B inhibitor: inactive; SNCA expr inh: inactive; SNCA viab count: inactive; IP6K1 inh: inactive

How did CSc1ccc(-c2cccc(C(=O)NCC(=O)NCc3cccnc3)c2)cc1 do in these assays?
SNCA expr inh: inactive; SNCA viab count: inactive; IP6K1 inh: inactive

Results for CNC(=O)c1noc(CNC(=O)C(c2cccc(F)c2)N(C)C)n1 (configuration not stated) ?
KDM5B inhibitor: inactive; SNCA expr inh: inactive; SNCA viab count: inactive; IP6K1 inh: inactive

How did O=C(c1ccc2nc(-c3ccc(F)cc3)cn2c1)N1CCC(F)CC1 do in these assays?
KDM5B inhibitor: 28µM; SNCA expr inh: inactive; SNCA viab count: inactive; IP6K1 inh: inactive

How did O=C([C@@H]1C[C@H](Oc2ccccc2)CN1C(=O)c1cc2ccccc2[nH]1)N1CCCC1 do in these assays?
KDM5B inhibitor: 25µM; SNCA expr inh: inactive; SNCA viab count: inactive; IP6K1 inh: inactive

How did COc1ccc(C(=O)c2ccc(F)cc2)cc1 do in these assays?
KDM5B inhibitor: inactive

How did COc1ncccc1-c1cn(C)c(=O)n2cc(CN3CC[S+](=O)([O-])CC3)nc12 do in these assays?
KDM5B inhibitor: inactive; SNCA expr inh: inactive; SNCA viab count: inactive; IP6K1 inh: inactive

What do the screens show for `COc1ccc(-c2nc3cnccn3c2NCCC(=O)O)cc1`?
KDM5B inhibitor: 28µM; SNCA expr inh: inactive; SNCA viab count: inconclusive; IP6K1 inh: inactive

What do the screens show for `COc1ccc(-c2ccnc3nc(C(C)C)nn23)c(F)c1`?
KDM5B inhibitor: inactive; SNCA expr inh: inactive; SNCA viab count: inactive; IP6K1 inh: inactive

What do the screens show for `O=C(CSc1nnc(-c2ccc3c(c2)OCO3)o1)NC1CCCC1`?
KDM5B inhibitor: inactive

Results for COc1ccc(Cl)cc1-c1ccc2c(c1)C(=O)N1CCN(C(=O)C3CCCC3)C[C@H]1C(=O)N2 ?
KDM5B inhibitor: 20µM; SNCA expr inh: inactive; SNCA viab count: inactive; IP6K1 inh: inactive
